# Calls of active or inactive are those of the source. How the source made its calls: active means hit-call score of the fitted dose curve at least 0.9, where 1 is the maximum; inactive means score below 0.9.
# Columns and labels:
# [1] = UKN5_HCS_SBAD2_cell_viability: Viability Assessment in the University of Konstanz (UKN) Leist Lab Neurite Outgrowth Assay in human iPSC-derived immature Dorsal Root Ganglia Neurons (UKN5) (AID 2284056)
# Method in brief: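 iPSC-derived immature peripheral neurons (SBAD2) seeded on Matrigel with CHIR99021, SU5402 and DAPT, dosed 1 h later for 24 h. Viability from Hoechst H-33342 and calcein-AM live staining, high-content imaging; bidirectional fit versus DMSO.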
# [2] = UKN5_HCS_SBAD2_neurite_outgrowth: University of Konstanz (UKN) Leist Lab Neurite Outgrowth Assay in human iPSC-derived immature Dorsal Root Ganglia Neurons (UKN5) (AID 2284070); settings: actives raise or lower the signal
# Method in brief: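 Thaw, seed on Matrigel (100.000 cells/cm2), dose 1 h later; at 23 h live-stain with H-33342 and calcein-AM for 60 min; image at 24 h. Neurite area fitted bidirectionally vs DMSO.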
# [3] = UKN2_HCS_IMR90_neural_migration: University of Konstanz (UKN) Leist Lab Neural Crest Cell Migration Assay in human induced IMR90 Pluripotent Stem Cells (UKN2) (AID 2284204); settings: actives raise or lower the signal
# Method in brief: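 High-content imaging of calcein-AM and Hoechst stained cells quantifies migration into a stopper-defined gap after 24 h compound exposure. Neural crest cells from IMR90 iPSC migrated 24 h in EGF/FGF N2-S medium before dosing; DMSO baseline.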
# [4] = UKN2_HCS_IMR90_cell_viability: Viability Assessment in the University of Konstanz (UKN) Leist Lab Neural Crest Cell Migration Assay in human induced IMR90 Pluripotent Stem Cells (UKN2) (AID 2284233);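 further: cells exposed to compound for 24 h after a 24 h migration phase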
# Method in brief: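 After calcein-AM/Hoechst staining, viability is quantified by high-content fluorescence imaging, relative to DMSO, in iPSC (IMR90)-derived neural crest cells. Exposure lasts 24 h, starting after a 24 h migration period on PLO/laminin/fibronectin coating.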
# [5] = Tanguay_ZF_120hpf_MUSC: Oregon State University Tanguay Lab 120 Hour Post-fertilization zebrafish Assay for Muscle Malformation (AID 2284401)
# Method in brief: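 Scored as a binary brightfield endpoint at 120 hpf, fitted versus DMSO. Single dechorionated wild-type (Tropical 5D) zebrafish embryos per well, statically exposed at 28C from 6 hpf onward with final DMSO 0.64%.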
smiles,measurement,setting,value
[CH3][Sn]([CH3])([CH3])[Cl],AC50,[1],18.8 µM (active)
same,AC50,[2],3.1 µM (active)
same,AC50,[3],7.88 µM (active)
same,AC50,[4],4.51 µM (active)
C=CC(=O)OCCC(F)(F)C(F)(F)C(F)(F)C(F)(F)F,outcome,[5],inactive
OCC(F)(F)C(F)(F)C(F)(F)C(F)(F)C(F)(F)C(F)(F)CO,outcome,[5],inactive
C=C(C)C(=O)OCCC(F)(F)C(F)(F)C(F)(F)C(F)(F)C(F)(F)C(F)(F)F,outcome,[5],inactive
C=C(C)C(=O)OCC(F)(F)C(F)(F)C(F)(F)C(F)(F)C(F)(F)C(F)(F)C(F)(F)F,outcome,[5],inactive

# — PubChem BioAssay (EPA / NIEHS)
